This note sets out measurements from PubChem BioAssay.

Activity calls are given as the source filed them.

Test [1] deals with Plasmodium falciparum Sir2 (PF13_0152, Sir2A). The test can be described thus: pfSir2 binders on small-molecule microarrays, primary screen, biochemical, small-molecule microarray, 635 nm fluorescence (AID 1098).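 Note: score merges spot fluorescence intensity with its signal-to-noise ratio.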 The conditions noted are these: small-molecule microarray binding, fluorescence 635 nm; higher = more signal.
Test [2] can be described thus: small-molecule microarray binders of probe aDKK1, primary screen, biochemical, biotinylated probe, 635/667 nm fluorescence (AID 1099).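 Note: score merges 667nm spot fluorescence with signal to noise across triplicate slides; reference of the scale not given here.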 Conditions: higher = more signal.
The nature of test [3]: small-molecule microarray binders of probe aCHRDL2, primary screen, biochemical, biotinylated probe, 635/667 nm fluorescence (AID 1100). Conditions: higher = more signal.
Test [4] is described as follows: splicing luciferase reporter signal modulators, primary screen, spliceosome inhibition project, cell-based, HEK293, splice +/- reporter (AID 1101).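 Note: HEK293 cells carrying a splicing-competent luciferase reporter gene; test concentration not given here.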 The conditions noted are these: luminescence, 24 h, higher = more signal, called active from +8 up or from −8 down. In general terms: A reporter such as luciferase makes a cellular process visible.
In test [5] the target is Fibroblast growth factor 10 (Homo sapiens) (UniProt O15520). The experiment in a line: FGF10 binders on small-molecule microarrays, primary screen, biochemical, small-molecule microarray, 635 nm fluorescence (AID 1102). The conditions noted are these: FGF10 binding, fluorescence 635 nm, higher = more signal.
Chain of Fibroblast growth factor 10 (Homo sapiens) (O15520 whole entry, looked up): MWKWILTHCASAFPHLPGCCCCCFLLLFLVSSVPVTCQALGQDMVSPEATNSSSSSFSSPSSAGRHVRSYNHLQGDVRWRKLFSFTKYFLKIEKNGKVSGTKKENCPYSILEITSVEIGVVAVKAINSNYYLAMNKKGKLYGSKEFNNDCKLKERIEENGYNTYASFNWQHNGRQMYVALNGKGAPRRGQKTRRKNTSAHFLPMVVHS
Test [6] deals with glycogen synthase kinase-3 (GSK3A per assay name; protocol says GSK3B). The test can be described thus: GSK3 binders on small-molecule microarrays, primary screen, biochemical, small-molecule microarray, 635 nm fluorescence, GSK3A (AID 1103). Note: the record names both GSK3A and GSK3B. Conditions: small-molecule microarray binding, fluorescence 635 nm; higher = more signal.
In test [7] the target is Epidermal growth factor receptor (Homo sapiens) (UniProt P00533). The experiment in a line: EGFR binders on small-molecule microarrays, primary screen, biochemical, small-molecule microarray, 635 nm fluorescence (AID 1104).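 Note: score merges 667 nm emission intensity with spot signal to noise over triplicate slides.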 Conditions: EGFR binding, higher = more signal.
Chain of Epidermal growth factor receptor (Homo sapiens) (P00533 whole entry, looked up): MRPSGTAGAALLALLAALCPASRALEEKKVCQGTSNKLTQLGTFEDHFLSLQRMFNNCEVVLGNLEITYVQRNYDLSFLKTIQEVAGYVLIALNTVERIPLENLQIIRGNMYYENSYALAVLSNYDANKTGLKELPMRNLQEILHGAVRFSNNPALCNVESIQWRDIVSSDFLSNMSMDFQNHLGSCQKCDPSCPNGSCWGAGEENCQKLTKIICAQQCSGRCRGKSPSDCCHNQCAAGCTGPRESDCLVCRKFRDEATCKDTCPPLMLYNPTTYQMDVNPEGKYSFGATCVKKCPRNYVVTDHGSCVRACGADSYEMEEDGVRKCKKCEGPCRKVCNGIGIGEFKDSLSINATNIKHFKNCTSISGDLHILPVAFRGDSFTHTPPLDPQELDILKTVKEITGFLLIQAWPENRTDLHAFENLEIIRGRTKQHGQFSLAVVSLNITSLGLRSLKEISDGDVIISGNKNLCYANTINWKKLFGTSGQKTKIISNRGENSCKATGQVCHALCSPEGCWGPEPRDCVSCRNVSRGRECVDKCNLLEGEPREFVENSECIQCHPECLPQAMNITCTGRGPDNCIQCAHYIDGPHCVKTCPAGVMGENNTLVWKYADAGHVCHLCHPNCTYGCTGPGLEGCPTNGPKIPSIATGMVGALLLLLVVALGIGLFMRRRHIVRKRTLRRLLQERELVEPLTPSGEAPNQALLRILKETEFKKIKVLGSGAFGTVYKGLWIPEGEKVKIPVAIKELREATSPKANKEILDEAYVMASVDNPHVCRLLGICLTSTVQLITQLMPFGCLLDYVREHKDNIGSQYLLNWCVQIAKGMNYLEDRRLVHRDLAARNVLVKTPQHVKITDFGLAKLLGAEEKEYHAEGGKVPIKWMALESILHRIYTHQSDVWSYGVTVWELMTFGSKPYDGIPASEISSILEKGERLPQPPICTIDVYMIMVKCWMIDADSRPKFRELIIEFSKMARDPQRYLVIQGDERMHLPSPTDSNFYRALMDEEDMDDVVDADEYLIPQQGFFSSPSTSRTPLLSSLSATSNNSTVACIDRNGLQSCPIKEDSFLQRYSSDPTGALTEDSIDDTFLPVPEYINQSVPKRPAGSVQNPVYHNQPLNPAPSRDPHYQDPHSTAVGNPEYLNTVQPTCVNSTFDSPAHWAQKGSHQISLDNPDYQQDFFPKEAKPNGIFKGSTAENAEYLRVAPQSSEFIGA
The target of test [8] is Follistatin-related protein 3 (Homo sapiens) (UniProt O95633). The experiment in a line: FSTL3 binders on small-molecule microarrays, primary screen, biochemical, small-molecule microarray, 635 nm fluorescence (AID 1105).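 Note: score merges emission near 667 nm and signal to noise per printed spot across three slides.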 Conditions: FSTL3 binding, higher = more signal.
Chain of Follistatin-related protein 3 (Homo sapiens) (O95633 whole entry, looked up): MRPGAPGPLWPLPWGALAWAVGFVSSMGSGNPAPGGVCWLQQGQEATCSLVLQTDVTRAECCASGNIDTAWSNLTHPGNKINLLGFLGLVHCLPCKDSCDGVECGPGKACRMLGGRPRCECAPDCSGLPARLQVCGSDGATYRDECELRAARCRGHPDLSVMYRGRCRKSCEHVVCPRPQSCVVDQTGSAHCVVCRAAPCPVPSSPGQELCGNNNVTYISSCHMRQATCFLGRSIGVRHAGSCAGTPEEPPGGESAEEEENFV
Test [9] deals with Dickkopf-related protein 1 (Homo sapiens) (UniProt O94907). The experiment in a line: DKK1 binders on small-molecule microarrays, primary screen, biochemical, small-molecule microarray, 635 nm fluorescence scan (AID 1106).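 Note: score merges emission near 667 nm with signal to noise over three replicate slides.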 Conditions: DKK1 binding, higher = more signal.
Chain of Dickkopf-related protein 1 (Homo sapiens) (O94907 whole entry, looked up): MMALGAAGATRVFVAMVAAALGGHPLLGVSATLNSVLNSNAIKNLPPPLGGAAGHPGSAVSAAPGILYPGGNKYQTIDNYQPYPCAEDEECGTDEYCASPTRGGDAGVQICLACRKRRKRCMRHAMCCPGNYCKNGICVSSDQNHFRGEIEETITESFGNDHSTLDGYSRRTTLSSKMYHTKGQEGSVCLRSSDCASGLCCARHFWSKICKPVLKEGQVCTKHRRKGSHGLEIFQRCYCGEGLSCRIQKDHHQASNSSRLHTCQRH
The subject of test [10] is Inhibin beta A chain (activin A). The experiment in a line: INHBA (activin A) binders on microarrays, primary screen, biochemical, small-molecule microarray, 635 nm fluorescence scan (AID 1107).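 Note: mouse activin A protein probed at 4.33 µg/mL on printed slides; score merges bound-protein fluorescence near 667 nm with spot signal-to-noise.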 The conditions noted are these: small-molecule microarray binding, higher = more signal.

As to `COc1ccc([Si](C)(C)[C@H]2[C@H](CCO)O[C@@]3(C(=O)N(Cc4ccccc4)c4ccc(N5CCCCC5=O)cc43)[C@@H]2C)cc1`, the composite z-score was 1.06 in test [1]; -0.0725 in test [2]; 0.104 in test [3]; 0.884 in test [5]; 0.737 in [6]; 0.199 in [7]. Further, the composite z-score is 0.579 in test [8], -0.0075 in [9] and 0.301 in test [10]. Besides, in test [4], the z-score is -2.11 (inactive).

With `CC(C)[Si](C#C[Si](C(C)C)(C(C)C)C(C)C)(O[C@H](C)c1cn(Cc2ccccc2)nn1)C(C)C`, the composite z-score in test [1] was 0.733; in test [2], -0.0531; in [3], -0.252; in test [5] it was 0.584; in test [6] it was 0.856; in test [7], 0.361. The composite z-score in test [8] is 0.688; in test [9] it was 0.0811; in test [10] it was -0.353. Moreover, in [4], the z-score is -0.9 (inactive).

For `[N-]=[N+]=Nc1ccccc1[C@H]1OC(c2ccc(OCCCO)cc2)=N[C@@]1(Cc1ccccc1)C(=O)N1CCOCC1`, the composite z-score is 1.43 in [1]; 1.14 in [2]; 1.08 in test [3]; 1.31 in [5]; 0.921 in test [6]; 0.73 in test [7]. For the same compound, the composite z-score in [8] is 1.07; in test [9], 0.477; in test [10] it was 1.11. Besides, the z-score in test [4] is 0.439 (inactive).

As to `O=C1NC(=O)C2C1C=CC(C(O)C1CC=CCC1)N2Nc1ccccn1` (stereo not given), the composite z-score in test [1] was determined as 1.27; in test [2] it was 0.228; in test [3] it was 0.21; in [5] it was 0.946; in [6] it was 0.0089; in test [7], 1.25. For the same compound, the values for the composite z-score in [8], in test [9] and in test [10] were 0.179, 1.33 and 1.75, respectively. Moreover, the z-score in test [4] is 1.17 (inactive).

Consider `C=CC[C@]1(C(N)=O)COC(c2ccc(OCCCO)cc2)=N1`, for which the composite z-score is -0.171 in [1]; -0.145 in test [2]; 0.381 in test [3]; 0.577 in test [5]; -0.557 in test [6]; 0.0704 in test [7]. In addition, the composite z-score in test [8] is -0.235; in test [9], -0.314; in [10] it was 0.927. In addition, the z-score in [4] was -0.359 (inactive).

As to `C=C(/C(=C/C[C@H](OC(=O)c1ccncc1)c1ccc(OCCO)cc1)c1cc(C(=O)OC)ccc1OC)C(C)C`, the composite z-score was 0.569 in test [1]; 0.031 in [2]; 0.244 in [3]; 1.42 in test [5]; -0.534 in test [6]; -0.114 in [7]. Besides, the composite z-score in test [8] amounted to 0.487; in [9], 0.178; in [10], 1.13. In addition, in [4], the z-score is -0.821 (inactive).

Turning to `CC1CC/C=C\[C@H]2OC34C=CCN(Cc5ccccc5)C(=O)[C@H]3N(C(C)CO)C(=O)[C@@H]4C2C(=O)O1` (stereo not given in full), the composite z-score in test [1] was -0.588; in test [2], -0.169; in test [3] it was -0.506; in [5], 0.0204; in test [6], -0.444; in test [7] it was -0.492. Also, the composite z-score in [8] was determined as 0.196; in test [9], 0.33; in test [10] it was 0.951. For the same compound, the z-score in [4] was 0.441 (inactive).

For the compound `O=C1NC(=O)C2C1C=CC(C(O)c1ccc(I)cc1)N2Nc1ccccn1` (stereo not given), the composite z-score in test [1] was 1.33; in test [2] it was 0.0824; in [3], 0.464; in test [5] it was -0.0548; in [6], -0.269; in test [7], 0.268. Also, the values for the composite z-score in test [8], in test [9] and in test [10] were -0.0861, 0.153 and 1.14, respectively. Also, the z-score in test [4] is 1.04 (inactive).

For the compound `COc1cc2c(cc1O)C=[N+](Cc1cc3c(cc1Br)OCO3)CC2`, the composite z-score in test [1] was 1.73; in [2], 0.0055; in [3], 0.591; in test [5], -0.445; in test [6] it was -1.06; in [7], -0.486. In addition, the composite z-score in test [8] was -1.04; in [9] it was -1.05; in [10] it was 0.655. The z-score in test [4] is -0.244 (inactive).

Consider `CC(C)[Si](C#CCCCC#N)(O[C@H](c1ccccc1)c1cn(Cc2cccc(Cl)c2)nn1)C(C)C`, for which the composite z-score is 0.397 in test [1]; -0.0654 in [2]; -0.594 in test [3]; 0.483 in test [5]; 1.18 in [6]; 0.376 in test [7]. Moreover, the composite z-score is 1.11 in [8], 0.968 in test [9] and -0.018 in test [10]. Besides, the z-score in [4] is -1.64 (inactive).

Consider `O=C1[C@H]2C=C(Br)[C@H](C[C@@H]2OCCCCCCO)[C@@]12CO2`, for which the composite z-score in [1] was 1.21; in test [2], -0.142; in [3], -0.0272; in test [5], -0.117; in test [6], -0.363; in [7] it was -0.0491. Further, the composite z-score in test [8] was -0.154; in [9] it was -0.0712; in test [10] it was 1.61. In [4], the z-score was 0.428 (inactive).

In the case of `COCCOC(=O)N1C(=O)[C@@]2(c3ccccc31)[C@H](C(N)=O)[C@H]1C(=O)O[C@H](c3ccccc3)[C@H](c3ccccc3)N1[C@@H]2c1ccc(O)cc1`, the composite z-score in [1] is 0.784; in [2], -0.566; in test [3], 0.481; in test [5], 0.0392; in test [6], -0.0985; in [7] it was -0.458. The composite z-score in [8] is 0.292; in [9] it was -0.0601; in test [10], 0.0565. In addition, the z-score in test [4] is -0.726 (inactive).

With `COc1ccccc1CN1C(=O)c2ccccc2[C@@H](C(=O)NCc2ccccc2)[C@@H]1c1ccc(CO)cc1`, the composite z-score was 1.48 in test [1]; -0.262 in test [2]; 0.617 in [3]; -0.144 in test [5]; 0.883 in test [6]; -0.154 in test [7]. The composite z-score is -0.113 in test [8], -0.258 in test [9] and -0.134 in test [10]. Besides, in [4], the z-score was -0.263 (inactive).

For the compound `CC(C)OC(=O)C=C1C[C@@H](c2cccc(Cl)c2)O[C@@H](c2cccc(Cl)c2)O1`, the composite z-score in [1] was 1.31; in test [2] it was 0.471; in test [3] it was 1.11; in test [5], 0.31; in test [6] it was 0.651; in test [7], -1.18. For the same compound, the results for the composite z-score in test [8], in test [9] and in test [10] were -0.901, -1.42 and 1.24, respectively. In addition, in test [4], the z-score was 1.35 (inactive).

In the case of `COCCCNC(=O)[C@@]1(Sc2ccc(C)cc2)CC(=O)N(Cc2ccccc2Cl)[C@@H]1c1ccc(CO)cc1`, the composite z-score in test [1] was 1.36; in [2], 0.0942; in test [3], 0.0166; in test [5], 0.977; in test [6] it was 0.56; in test [7], 0.491. Moreover, the composite z-score is 1.36 in [8], 0.553 in test [9] and 0.595 in test [10]. In addition, the z-score in [4] was -0.87 (inactive).

On to `O=C1O[C@@H](c2ccccc2)[C@@H](c2ccccc2)N2[C@@H](c3ccc(OCCO)cc3)[C@]3(C(=O)Nc4ccc(C#CC5=CCCCC5)cc43)[C@@H](C(=O)N3CCCCCCC3)[C@H]12`, for which the composite z-score is 1.66 in [1]; 2.71 in test [2]; 1.43 in test [3]; 1.32 in [5]; 1.33 in test [6]; 1.71 in [7]. The composite z-score in test [8] came out at 1.58; in test [9] it was 2.08; in test [10] it was 1.91. Besides, in [4], the z-score is -0.447 (inactive).

Consider `COC(=O)[C@@]1(Cc2ccc(OC)cc2)[C@H]2c3cc(C(=O)N4CCCC4)n(CCSCCO)c3C[C@H]2CN1C(=O)c1ccccc1`, for which the composite z-score came to 0.45 in [1]; 0.852 in test [2]; 1.21 in test [3]; 0.556 in test [5]; 0.541 in test [6]; 0.0009 in [7]. In addition, the composite z-score was -0.17 in test [8], -0.984 in test [9] and 0.435 in [10]. Besides, the z-score in test [4] was -0.657 (inactive).
